Active and inactive are the calls of the source. The calls were made as follows: active = hit-call score of the fitted dose curve at least 0.9, where 1 is the maximum; inactive = score below 0.9.
assay: ATG_GLI_CIS: Attagene CIS-FACTORIAL HepG2 Assay for human Zinc Finger Protein GLI1 (AID 2282945); details: HepG2, Attagene cis-factorial reporter mRNA, GLI element; actives raise or lower the signal
Method: ATG_CIS is a cell-based, multiplexed-readout assay that uses HepG2, a human liver cell line, with measurements taken at 24 hours after chemical dosing in a 24-well plate.ATG_GLI_CIS is one of 52 assay component(s) measured or calculated from the ATG_CIS assay. It is designed to make measurements of mRNA induction, a form of inducible reporter, as detected with fluorescence intensity signals by Reverse transcription polymerase chain reaction (RT-PCR) and Capillary electrophoresis technology.Data from the assay component ATG_GLI_CIS was analyzed into 1 assay endpoint. This assay endpoint, ATG_GLI_CIS, was analyzed with bidirectional fitting relative to DMSO as the negative control and baseline of activity. Using a type of inducible reporter, measures of mRNA for gain or loss-of-signal activity can be used to understand the reporter gene at the transcription factor-level as they relate to the gene GLI1. Furthermore, this assay endpoint can be referred to as a primary readout, because this assay has produced multiple assay endpoints where this one serves a reporter gene function. To generalize the intended target to other relatable targets, this assay endpoint is annotated to the dna binding intended target family, where the subfamily is zinc finger.
Human liver HepG2 cells are transiently transfected with multiple reporter transcription units (MRTUs) in 6-well plates using FuGene 6 reagent (Roche; 3 ml FuGene/1 mg DNA). The MRTU constructs are regulated by a cis-regulating element (promoter). […] A major difference between the CIS and TRANS system is that in CIS activities of endogenous TFs are measured, whereas the TRANS assay evaluates changes in activities of exogenous, chimeric NR-Gal4 proteins. […] At the end of 24 hour incubation, total RNA was isolated using TriZol reagent (Invitrogen). The isolated RNA is then reverse-transcribed using oligo(dT) primer and Mo-MLV reverse transcriptase (Invitrogen) with DNAse I (Ambion) treatment for 30 min. The one-tenth of the produced cDNA was amplified by PCR using Taq DNA polymerase (Invitrogen) and two reporter sequence-specific primers. The PCR products were fluorescently labeled by primer extension with 6-arboxyfluorescein (6-FAM) 5'-labeled reporter sequence-specific primer (2 min at 95 C, 20 s at 68 C and 10 min at 72 C) and these products were digested with 5U of HpaI (New England Biolabs) for 2h at 37 C. The fragments were purified using Qiaquick PCR columns (Qiagen), analyzed on an ABI 3130xL genetic analyzer (Applied Biosystems) with peak positions identified by using a set of X-rhodamine (ROX)-labeled MapMarker1000 molecular weight standards (BioVentures). The raw capillary electrophoresis data was processed using Attagraph software (Attagene).

Structure (SMILES)	outcome	AC50
Cc1ccc([N+](=O)[O-])cc1S(=O)(=O)O	inactive	–
C=CC(C)(CCC=C(C)C)OC(=O)C(C)C (stereo not given)	inactive	–
CCC(CC)C(=O)O	inactive	–
OC1CCCC1	inactive	–
O=S(=O)(Oc1ccc(Cl)cc1Cl)c1ccccc1	inactive	–
C=CC(=O)OCC(Br)CBr (stereo not given)	inactive	–
COc1ccc(NC(C)=O)cc1N	inactive	–
Clc1nc2ccccc2s1	inactive	–
COc1ccc(C(Cl)=C(c2ccc(OC)cc2)c2ccc(OC)cc2)cc1	inactive	–
O=C(OCC1CCC2OC2C1)C1CCC2OC2C1 (stereo not given)	inactive	–
CCOC(=O)CC	inactive	–
C=C[Si](OC(C)=O)(OC(C)=O)OC(C)=O	inactive	–
OC1CCCCCCCCCCC1	inactive	–
NNC(=O)c1cccc(C(=O)NN)c1	inactive	–
c1ccc(-c2ccccn2)nc1	inactive	–
O=CN1CCCCC1	inactive	–
COCC(C)N (stereo not given)	inactive	–
C=CC(=O)OCCC(=O)O	inactive	–
CC(C)(C)C(=O)CCc1ccc(Cl)cc1	inactive	–
CCCC(C)CCC(C)=O (stereo not given)	inactive	–

Structure (SMILES)	outcome	AC50
CC(C)c1ccc2c(C(C)C)cc(C(C)C)c(S(=O)(=O)O)c2c1	inactive	–
Cc1cccc(N)n1	inactive	–
COC(=O)c1sccc1S(N)(=O)=O	inactive	–
O=C1CCCCCN1SSN1CCCCCC1=O	–	155 µM (active)
CC=C1CC2C=CC1C2 (stereo not given)	inactive	–
C=CC(=O)OCCOC1C2CCC1C1CC=CC12 (stereo not given)	inactive	–
O=c1[nH]nc(-c2ccc([N+](=O)[O-])o2)o1	inactive	–
Cc1cc(C)c(C(=O)O)c(C)c1	inactive	–
CC(C)(C)C(=O)C=Cc1ccc(Cl)cc1	–	59.1 µM (active)
CCCCC/C=C\CCC=O	inactive	–
O=C1c2ccccc2C(=O)C1c1nc2ccccc2c(Br)c1O	inactive	–
O=P(O)(O)Oc1ccccc1	inactive	–
Cc1cccc(C(=O)O)c1	inactive	–
Cc1cc(C)c(C)c(O)c1	inactive	–
CCOC(=O)NNc1nncc2ccccc12	inactive	–
CC1(C)[C@H]2CC[C@]1(C)C(=O)C2	inactive	–
O=c1c2ccccc2oc2ccccc12	inactive	–
O=C(c1ccc(O)cc1)c1ccc(O)cc1O	inactive	–
O=CC1CC1	inactive	–
C(=CC=Nc1ccccc1)C=CNc1ccccc1	inactive	–
